PubChem BioAssay (Tox21)
Results filed as inconclusive are left out. Active and inactive are the calls of the source. Unless noted, the call rests on the fitted dose curve.

Tests used:
[1] = Nuclear factor erythroid 2-related factor 2/antioxidant responsive element (Nrf2/ARE) small molecule agonists: qHTS cell viability counter screen in human keratinocytes (AID 1919968; active means well fitted curve in the direction sought with a large enough effect in the repeat runs; an effect the other way counts as inactive or inconclusive; further: nearly all actives have a fitted effect of over 55% in size)
Procedure, shortened: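 Cytotoxicity was multiplexed with the Nrf2/ARE luciferase assay in the same wells. Stably transfected HaCaT keratinocytes were treated with test compounds for 23 h at 37 C. Cell viability was then measured by CellTiter-Fluor fluorescence.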

[2] = Nuclear factor erythroid 2-related factor 2/antioxidant responsive element (Nrf2/ARE) small molecule agonists: luciferase reporter gene qHTS assay in human keratinocytes (AID 1919969); further: nearly all actives have a fitted effect of over 35% in size; further: potency means the concentration at half of the fitted maximal effect
[3] = target: Gonadotropin-releasing hormone receptor (Homo sapiens) (UniProt P30968); assay: Human gonadotropin-releasing hormone receptor (GnRHR) small molecule agonists, calcium flux assay in GnRHR-HEK293 cells (AID 1920063); further: nearly all actives have a fitted effect of over 35% in size
Chain of Gonadotropin-releasing hormone receptor (Homo sapiens) (P30968 whole entry, looked up): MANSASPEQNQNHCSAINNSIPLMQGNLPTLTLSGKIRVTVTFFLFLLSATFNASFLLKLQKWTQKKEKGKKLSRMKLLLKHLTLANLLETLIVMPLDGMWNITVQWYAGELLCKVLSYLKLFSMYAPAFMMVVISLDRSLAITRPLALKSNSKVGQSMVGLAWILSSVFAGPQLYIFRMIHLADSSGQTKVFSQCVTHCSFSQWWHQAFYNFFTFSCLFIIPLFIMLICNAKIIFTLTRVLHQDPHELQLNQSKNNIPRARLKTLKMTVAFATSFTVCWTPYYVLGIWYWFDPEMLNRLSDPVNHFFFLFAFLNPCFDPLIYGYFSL
Procedure, shortened: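 Agonist activity was measured as intracellular calcium flux in HEK293 cells engineered to stably express human GnRHR. After dye loading for 1 hour at 37 C, compounds in DMSO were added and fluorescence was followed for 3 minutes.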

[4] = target: KiSS-1 receptor (Homo sapiens) (UniProt Q969F8); assay: Human kisspeptin (KISS1R) small molecule agonists, calcium flux assay in KISS1R-HEK293 cells (AID 1920064; active means well fitted curve in the direction sought with a large enough effect in the repeat runs; an effect the other way counts as inactive or inconclusive)
Chain of KiSS-1 receptor (Homo sapiens) (Q969F8 whole entry, looked up): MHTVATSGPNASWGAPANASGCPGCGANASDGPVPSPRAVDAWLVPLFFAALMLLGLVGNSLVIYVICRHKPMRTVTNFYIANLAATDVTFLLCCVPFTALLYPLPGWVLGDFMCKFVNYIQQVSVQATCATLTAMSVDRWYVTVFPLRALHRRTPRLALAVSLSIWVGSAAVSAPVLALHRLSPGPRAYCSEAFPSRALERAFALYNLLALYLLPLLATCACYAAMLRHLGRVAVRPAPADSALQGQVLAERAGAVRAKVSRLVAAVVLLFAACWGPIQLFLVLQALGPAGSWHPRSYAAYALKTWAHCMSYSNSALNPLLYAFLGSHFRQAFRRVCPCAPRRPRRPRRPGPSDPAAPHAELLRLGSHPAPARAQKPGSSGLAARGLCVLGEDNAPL
Procedure, shortened: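 Agonist activity is monitored as intracellular calcium rise in engineered HEK293 cells carrying human KISS1R. Cells are dye-loaded for 1 h at 37 C before compound addition, and fluorescence is recorded for 3 min.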

[5] = G protein-coupled receptor (GPCR) small molecule agonists, calcium flux assay: HEK293 wild type cell line counter screen (AID 1920065)
Procedure, shortened: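 Seed cells, incubate 18 h (37 C, 5% CO2); add calcium dye, 1 h at 37 C; pin-transfer compounds, ATP control or DMSO; read fluorescence 480/540 nm each second for 3 min.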

[6] = p53 small molecule agonists, cell-based qHTS assay with human liver microsomes (AID 1963577);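 further: p53 response element beta-lactamase reporter cells with liver microsomes plus NADPH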
Procedure, shortened: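 Fluorescence of the beta-lactamase reporter in p53RE-bla cells, detected with LiveBLAzer substrate (2 h, room temperature, dark), served as the read-out after 16 h compound exposure at 37 C with human liver microsomes and NADPH, each 0.5 mg/mL final.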

[7] = p53 small molecule agonists, cell-based qHTS assay with human liver microsomes: qHTS cell viability counter screen (AID 1963579); further: nearly all actives have a fitted effect of over 45% in size
Procedure, shortened: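 Cytotoxicity counter screen: p53RE-bla, 4,000 cells/well; 5 h settle, 37 C/5% CO2; cpd + HLM 0.5 mg/mL + NADPH 0.5 mg/mL (final); 16 h, 37 C; CellTiter-Glo, 30 min RT, luminescence.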

[8] = p53 small molecule agonists, cell-based qHTS assay with rat liver microsomes: qHTS cell viability counter screen (AID 1963580); further: nearly all actives have a fitted effect of over 45% in size
Procedure, shortened: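 After the beta-lactamase ratio was read, CellTiter-Glo was added to the same wells and luminescence measured at 30 min; cells had been treated 16 h at 37 C with compounds, rat liver microsomes and NADPH (0.5 mg/mL final each).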

[9] = p53 small molecule agonists, cell-based qHTS assay: qHTS cell viability counter screen (AID 1963581); further: nearly all actives have a fitted effect of over 45% in size
Procedure, shortened: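 Viability was counter-screened in parallel with the p53 agonist reporter by measuring intracellular ATP luminescence in the same HCT-116 p53RE-bla wells after 16 h compound treatment at 37 C.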

[10] = p53 small molecule agonists, cell-based qHTS assay (AID 1963582; active means well fitted activation curve with a large enough effect in the signal ratio in the repeat runs, not every such curve was filed as active; the % refers to the signal ratio)
Procedure, shortened: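 Cells carrying a p53-responsive bla reporter are treated with test compounds for 16 h at 37 C; beta-lactamase activity is then detected with LiveBLAzer B/G FRET substrate after 2 h at room temperature.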

[11] = target: 5-hydroxytryptamine receptor 2A (Homo sapiens) (UniProt P28223); assay: 5-hydroxytryptamine receptor 2A (HTR2A) small molecule agonists, cell-based qHTS assay (AID 1963587); further: nearly all actives have a fitted effect of over 30% in size; further: potency means the concentration at half of the fitted maximal effect
Chain of 5-hydroxytryptamine receptor 2A (Homo sapiens) (P28223 whole entry, looked up): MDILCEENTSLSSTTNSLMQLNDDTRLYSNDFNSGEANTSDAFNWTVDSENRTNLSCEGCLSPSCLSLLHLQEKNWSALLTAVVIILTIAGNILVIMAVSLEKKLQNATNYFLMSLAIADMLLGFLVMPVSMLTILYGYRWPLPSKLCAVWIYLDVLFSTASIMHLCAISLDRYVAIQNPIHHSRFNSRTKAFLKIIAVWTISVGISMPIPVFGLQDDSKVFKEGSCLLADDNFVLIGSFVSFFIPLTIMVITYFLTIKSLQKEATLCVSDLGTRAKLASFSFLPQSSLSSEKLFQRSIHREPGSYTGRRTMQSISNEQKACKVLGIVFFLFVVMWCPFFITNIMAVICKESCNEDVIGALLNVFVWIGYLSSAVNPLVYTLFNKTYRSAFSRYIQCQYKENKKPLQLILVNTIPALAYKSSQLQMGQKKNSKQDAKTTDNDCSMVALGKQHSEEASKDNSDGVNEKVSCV
Procedure, shortened: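 CHO cells stably expressing human HTR2A, plated 18 h, loaded with calcium dye 1 h at 37 C. Agonist mode: compounds added and intracellular calcium fluorescence recorded kinetically for 2 min at 1 sec intervals.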

[12] = target: Muscarinic acetylcholine receptor M1 (Homo sapiens) (UniProt P11229); assay: Cholinergic receptor muscarinic 1 (CHRM1) small molecule antagonists, cell-based qHTS assay (AID 1963588); further: nearly all actives have a fitted effect of over 40% in size; further: potency means the concentration at half of the fitted maximal effect
Chain of Muscarinic acetylcholine receptor M1 (Homo sapiens) (P11229 whole entry, looked up): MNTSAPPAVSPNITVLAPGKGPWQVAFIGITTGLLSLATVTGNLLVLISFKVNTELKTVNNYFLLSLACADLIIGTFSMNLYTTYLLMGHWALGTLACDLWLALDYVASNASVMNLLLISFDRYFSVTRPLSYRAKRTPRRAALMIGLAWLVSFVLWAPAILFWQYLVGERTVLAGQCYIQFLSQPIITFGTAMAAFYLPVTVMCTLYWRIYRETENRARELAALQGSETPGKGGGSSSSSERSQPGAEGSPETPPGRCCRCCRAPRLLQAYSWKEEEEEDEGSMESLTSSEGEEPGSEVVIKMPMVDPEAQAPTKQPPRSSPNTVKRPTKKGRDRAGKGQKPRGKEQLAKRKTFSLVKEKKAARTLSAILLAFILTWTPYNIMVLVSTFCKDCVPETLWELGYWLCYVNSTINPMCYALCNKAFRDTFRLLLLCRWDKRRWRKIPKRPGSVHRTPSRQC
Procedure, shortened: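 Compounds were tested at 15 concentrations in three independent runs. Dye-loaded CHRM1-CHO cells were exposed 5 min at room temperature before stimulation by acetylcholine added at 50nM. Intracellular calcium was read kinetically on FDSS for 3 min.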

[13] = target: Muscarinic acetylcholine receptor M1 (Homo sapiens) (UniProt P11229); assay: Cholinergic receptor muscarinic 1 (CHRM1) small molecule agonists, cell-based qHTS assay (AID 1963589); further: nearly all actives have a fitted effect of over 35% in size
Procedure, shortened: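 Cells were plated and incubated 18 h at 37 C/5% CO2, loaded with calcium dye for 1 h at 37 C, then treated with compounds in DMSO. Fluorescence was recorded kinetically at 1 sec intervals.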

[14] = cAMP Responsive Elements (CRE) small molecule antagonists, cell-based qHTS assay (AID 1963591; active means well fitted inhibition curve with a large enough effect in the signal ratio in the repeat runs, not every such curve was filed as active; the % refers to the signal ratio)
Procedure, shortened: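 Cells (CRE-bla HEK 293T, DMEM with 10% dialyzed FBS and 25 mM HEPES) are seeded and incubated 18 h. Compounds are added with NKH477 agonist at 0.25 uM final for 3 h, then FRET substrate for 2 h.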

[15] = target: Beta-2 adrenergic receptor (Homo sapiens) (UniProt P07550); assay: Adrenergic beta2 receptor (ADRB2) small molecule antagonists, cell-based qHTS assay (AID 1963592); further: nearly all actives have a fitted effect of over 50% in size; further: potency means the concentration at half of the fitted maximal effect
Chain of Beta-2 adrenergic receptor (Homo sapiens) (P07550 whole entry, looked up): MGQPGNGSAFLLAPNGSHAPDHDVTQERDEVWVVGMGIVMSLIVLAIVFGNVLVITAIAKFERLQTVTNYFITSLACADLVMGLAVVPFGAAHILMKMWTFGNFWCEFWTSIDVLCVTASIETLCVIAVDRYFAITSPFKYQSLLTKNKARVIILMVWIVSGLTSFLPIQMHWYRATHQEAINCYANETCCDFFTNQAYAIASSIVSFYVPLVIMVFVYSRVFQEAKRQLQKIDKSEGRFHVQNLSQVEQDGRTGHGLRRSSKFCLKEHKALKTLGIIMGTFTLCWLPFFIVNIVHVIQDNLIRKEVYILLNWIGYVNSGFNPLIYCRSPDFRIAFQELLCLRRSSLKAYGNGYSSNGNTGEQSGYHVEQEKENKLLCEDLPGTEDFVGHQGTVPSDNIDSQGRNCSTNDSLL
Procedure, shortened: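 Assay format: CHO-ADRB2 cells, 18-20hr seeding at 37C/5% CO2, then compound plus 1nM isoproterenol agonist mix for 0.5hr RT. Homogeneous time-resolved fluorescence cAMP detection after 1hr, expressed as 665/615 nm ratio.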

[16] = target: D(2) dopamine receptor (Homo sapiens) (UniProt P14416); assay: Dopamine D2 receptor (DRD2) small molecule agonists, cell-based qHTS assay (AID 1963594); further: nearly all actives have a fitted effect of over 35% in size; further: potency means the concentration at half of the fitted maximal effect
Chain of D(2) dopamine receptor (Homo sapiens) (P14416 whole entry, looked up): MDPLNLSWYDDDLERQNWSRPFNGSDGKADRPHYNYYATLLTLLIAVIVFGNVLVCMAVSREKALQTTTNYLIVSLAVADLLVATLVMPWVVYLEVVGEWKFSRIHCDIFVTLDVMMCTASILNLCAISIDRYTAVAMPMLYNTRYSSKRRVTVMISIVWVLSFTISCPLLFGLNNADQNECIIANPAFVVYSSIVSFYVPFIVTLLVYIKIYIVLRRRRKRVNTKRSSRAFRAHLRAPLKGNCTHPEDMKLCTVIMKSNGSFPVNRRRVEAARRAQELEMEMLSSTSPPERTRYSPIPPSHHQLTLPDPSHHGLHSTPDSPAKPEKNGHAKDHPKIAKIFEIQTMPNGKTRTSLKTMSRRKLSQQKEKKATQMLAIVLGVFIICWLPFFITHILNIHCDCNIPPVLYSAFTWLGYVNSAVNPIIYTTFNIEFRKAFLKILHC
Procedure, shortened: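 HEK293 cells stably expressing human DRD2, pre-treated with PDE inhibitor Ro20-1724 (0.1 mM final) and compound 10 min at room temperature, then stimulated with NKH477 (200nM […]) for 30 min. cAMP read by HTRF (665/620 nm).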

[17] = target: D(2) dopamine receptor (Homo sapiens) (UniProt P14416); assay: Dopamine D2 receptor (DRD2) small molecule antagonists, cell-based qHTS assay (AID 1963595; active means well fitted inhibition curve with a large enough effect in the signal ratio in the repeat runs, with a control signal flat; the % refers to the signal ratio)
Procedure, shortened: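 In this cell-based antagonist screen, compounds act for 10 min at room temperature before a 30 min challenge with 12 nM quinpirole and 200 nM NKH477. cAMP is quantified by HTRF competition in DRD2-HEK293 cells containing 0.1 mM Ro20-1724.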

[18] = cAMP Responsive Elements (CRE) small molecule agonists, cell-based qHTS assay (AID 1963590)
Procedure, shortened: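 Cells carrying a CRE-driven beta-lactamase reporter (HEK 293T) are seeded, incubated overnight (18 h), and treated with test compounds for 3 h at 37 C; reporter activity is then detected with a FRET substrate after 2 h at room temperature.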

[19] = target: 5-hydroxytryptamine receptor 2A (Homo sapiens) (UniProt P28223); assay: 5-hydroxytryptamine receptor 2A (HTR2A) small molecule antagonists, cell-based qHTS assay (AID 1963586); further: nearly all actives have a fitted effect of over 45% in size; further: potency means the concentration at half of the fitted maximal effect
Procedure, shortened: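 CHO cells stably expressing human HTR2A were plated for 18 h at 37 C, then loaded with calcium dye for 1 h. Compounds were preincubated 5 min at room temperature before DOI (4 nM solution) was added. Kinetic fluorescence was read for 3 min.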

Measured: Potency

O=C(Nc1ccc([N+](=O)[O-])cc1)Nc1ccc([N+](=O)[O-])cc1
not listed: [18] | [19]
inactive: all other assays above

CC(C)OC(=O)c1cc2c(OCC(O)CNC(C)(C)C)cccc2[nH]1 (stereo not drawn)
active: [15] 0.0033 µM | [16] 13.3 µM
not listed: [19]
inactive: all other assays above

O=C1CCCc2c(O)cccc21
active: [12] 0.163 µM
inactive: all other assays above

CCCCCCCCC(C)=O
inactive: all assays above

O=[N+]([O-])c1ccc(F)c(Cl)c1
not listed: [15] | [19]
inactive: all other assays above

Cc1c(C)c2c(c(C)c1OC(=O)CCC(=O)O)CC[C@@](C)(CCC[C@H](C)CCC[C@H](C)CCCC(C)C)O2
inactive: all assays above

CC[N+](C)(CC)CCOC(=O)C(O)(c1ccccc1)C1CCCCC1 (stereo not drawn)
not listed: [14] | [15] | [18]
inactive: all other assays above

C=CC1CO1 (stereo not drawn)
not listed: [19]
inactive: all other assays above

CN=C(N)NC(=O)Nc1c(C)cccc1C
active: [11] 6.74 µM
not listed: [19]
inactive: all other assays above

O=C(CCc1ccc(O)cc1)c1c(O)cc(O)cc1O
active: [2] 70.1 µM | [19] 38.4 µM
not listed: [7] | [10] | [11] | [18]
inactive: all other assays above

CCN1CCN(c2cc3c(cc2F)c(=O)c(C(=O)O)cn3C2CC2)CC1
not listed: [11] | [12] | [13] | [14] | [15] | [16] | [18] | [19]
inactive: all other assays above

CCCCS
not listed: [10]
inactive: all other assays above

CC(C)c1ccc(C(=O)N=C(N)N)cc1S(C)(=O)=O
not listed: [10] | [14] | [16]
inactive: all other assays above

Oc1cc2ccccc2cc1O
not listed: [9] | [11]
inactive: all other assays above
